# From the supplement of paper PMC10981050
# Where “and” joins values, the source holds several entries; their conditions need not be identical. Equal values may be shown once. Where a name gives a salt, the structure may show the parent alone.
# Key:
# Test in all cases: cell viability relative to vehicle control; higher = less cytotoxic
# Settings in all cases: 10 µM
# [1] = system: K562
# Method in brief: (§1)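 CRISPR-edited SRSF2 P95 mutant and isogenic wild-type clones of four leukaemia lines were screened against Selleck bioactive, kinase and epigenetic probe libraries, with identity-inconsistent compounds removed. Compounds were acoustically dispensed into 384-well plates at a single 10 µM dose, with 2000 cells in 50 µL medium per well. After 48 h, supernatant was removed and CellTiter-Glo luminescence was read. Viability was expressed as percent of the on-plate DMSO vehicle control, analysed in Genedata Screener.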
# [2] = system: MARIMO
# Method in brief: as §1
# [3] = system: MOLM14
# Method in brief: as §1
# [4] = system: OCI-AML2
# Method in brief: as §1
SMILES,cell viability ([1]; SRSF2 genotype: SRSF2 P95H/wt),cell viability ([1]; SRSF2 genotype: SRSF2 wt/wt) [%],cell viability ([2]; SRSF2 genotype: SRSF2 P95H/wt) [%],cell viability ([2]; SRSF2 genotype: SRSF2 wt/wt) [%],cell viability ([3]; SRSF2 genotype: SRSF2 P95H/wt) [%],cell viability ([3]; SRSF2 genotype: SRSF2 wt/wt) [%],cell viability ([4]; SRSF2 genotype: P95H/wt) [%],cell viability ([4]; SRSF2 genotype: wt/wt) [%]
CCCN1CCO[C@@H]2c3cc(O)ccc3OC[C@H]21,98% and 95.8%,92.6,97.5,97,104,101,96.5,93.2
CC[C@H]1CN2CC[C@]3(C(=O)Nc4ccccc43)[C@@H]2C[C@@H]1/C(=C\OC)C(=O)OC [Rhynchophylline],93.2% and 97.5%,89.5,80.4,77.7,88.9,88.3,86.7,88.5
O=C1CCC[C@@H]2[C@H]3CCCN4CCC[C@@H](CN12)[C@@H]34 [Matrine ((+)-Matrine)],94.4% and 112%,102,107,110,105,106,106,103
O=C(O)c1nn(Cc2ccc(Cl)cc2Cl)c2ccccc12 [Lonidamine],97% and 107%,101,107,97.7,98.1,95.6,99.5,92.2
CCC1(c2ccc(N)cc2)CCC(=O)NC1=O (stereo unspecified) [Aminoglutethimide (Cytadren)],98.1% and 103%,110,96.7,101,99.8,103,107,108
COc1ccc2c(c1)[nH]c1c(C)nccc12 [Harmine hydrochloride],88.3% and 94.7%,92.7,79.5,87.7,54.3,66.8,38.1,49.9
CN1C(=O)COc2c(C(=O)NC3CN4CCC3CC4)cc(Cl)cc21 (stereo unspecified) [Azasetron HCl],96.6% and 91.5%,94.9,92.8,98.7,90.5,97.3,95.9,94.7
O=S(=O)(F)Cc1ccccc1 [PMSF (Phenylmethylsulfonyl Fluoride)],95.7% and 94.9%,97,100,99.5,99.3,102,102,96.1
NCCc1ccccc1 [2-Phenylethylamine hydrochloride],105% and 104%,104,103,105,104,106,112,117
CCN(CC)C(=O)c1ccc(C2=CC3(CCNCC3)Oc3cccc(O)c32)cc1,93.6% and 101%,92.9,88.9,98.2,97.5,93.4,97.3,89
COc1ccc(N(C(=O)Oc2c(C)cccc2C)c2ccnc(Nc3ccc(N4CCN(C)CC4)cc3)n2)c(OC)c1,7.22% and 20.7%,6.62,72.3,58.7,38.8,35.4,23.5,28.6
"NCC(O)c1ccc(O)cc1 (racemic) [(+,-)-Octopamine HCl]",91.4% and 95.7%,97.6,96.5,96.5,99.5,96.8,93.1,97.3
CCN(C)C(=O)Oc1cccc([C@H](C)N(C)C)c1 [Rivastigmine tartrate (Exelon)],103% and 106%,101,101,105,99.5,108,104,113
C[C@@]12C[C@@H](c3ccoc3)OC(=O)[C@@H]1CC[C@]1(C)[C@H]2[C@@H]2C=C[C@@]1(O)C(=O)O2 [Columbin],104% and 96.4%,102,99,106,108,100,104,103
C=C[C@]12CN(C)[C@@H]3[C@H]4CO[C@H](C[C@H]41)[C@]1(C(=O)Nc4ccccc41)[C@@H]32 [Gelsemine],91.8% and 88.5%,87.9,87.9,97.5,96,90,90.1,90
COC1=C[C@]23CCCN2CCc2cc4c(cc2[C@@H]3[C@@H]1O)OCO4 [Cephalotaxine],91.4% and 93.8%,93.5,91,93.2,96.1,96.5,90.8,91.4
O=C(CBr)c1ccc(O)cc1 [PTP Inhibitor I],106% and 101%,107,103,104,97.2,108,104,103
CC1=C(O)C(=O)C=C2C1=CC=C1[C@@]2(C)CC[C@@]2(C)[C@@H]3C[C@](C)(C(=O)O)CC[C@]3(C)CC[C@]12C [Celastrol],0.95% and 0.55%,0.65,0.44,0.52,0.47,0.51,0.35,0.44
COc1cc2c(cc1OC)C(Cc1ccc(O)c(Oc3cc4c(cc3OC)CCN(C)C4Cc3ccc(O)cc3)c1)N(C)CC2.[O-][Cl+3]([O-])([O-])O (stereo unspecified) [Liensinine diperchlorate],87% and 79.8%,77.4,64.6,76.3,61.7,77.2,63.7,63.7

SMILES,cell viability ([1]; SRSF2 genotype: SRSF2 P95H/wt),cell viability ([1]; SRSF2 genotype: SRSF2 wt/wt) [%],cell viability ([2]; SRSF2 genotype: SRSF2 P95H/wt) [%],cell viability ([2]; SRSF2 genotype: SRSF2 wt/wt) [%],cell viability ([3]; SRSF2 genotype: SRSF2 P95H/wt) [%],cell viability ([3]; SRSF2 genotype: SRSF2 wt/wt) [%],cell viability ([4]; SRSF2 genotype: P95H/wt) [%],cell viability ([4]; SRSF2 genotype: wt/wt) [%]
C=CC(=C)C [Isoprene],102% and 103%,105,103,106,95.6,108,103,109
C[C@](O)(COc1ccc(C#N)cc1)C(=O)Nc1ccc(C#N)c(C(F)(F)F)c1,90.6% and 94.9%,97.9,98.7,94.2,94,96.7,99.4,93.4
C/C(=C\c1csc(C)n1)[C@@H]1C[C@@H]2O[C@@H]2CCC[C@H](C)[C@H](O)[C@@H](C)C(=O)C(C)(C)[C@@H](O)CC(=O)O1 [Epothilone A],22.5% and 33%,32.5,7.48,5.2,6.35,2.31,7.11,8.21
CC(C)(C)[C@]1(O)CC2OC(=O)CC23C(=O)OC2OC(=O)[C@H](O)C231 (stereo partly specified) [Bilobalide],108% and 105%,98,96.9,116,104,104,98.1,109
NC(=O)CN1CC(c2ccccc2)CC1=O (stereo unspecified) [Phenylpiracetam],94.8% and 94.3%,97.6,102,96.9,99.8,98.1,101,103
CN(C)Cc1c[nH]c2ccccc12 [Gramine],101%,100,102,102,99.6,100,102,98.9
CC1=C[C@]23C(=O)[C@@H](C=C(CO)[C@@H](O)[C@]2(O)[C@H]1O)[C@H]1[C@@H](C[C@H]3C)C1(C)C [Ingenol],113% and 98.6%,111,109,107,111,108,68.2,79
C[C@@H]1CC[C@@]2(OC1)O[C@H]1C[C@H]3[C@@H]4CC=C5C[C@@H](O[C@@H]6O[C@H](CO)[C@@H](O[C@@H]7O[C@@H](C)[C@H](O)[C@@H](O)[C@H]7O)[C@H](O)[C@H]6O[C@@H]6O[C@@H](C)[C@H](O)[C@@H](O)[C@H]6O)CC[C@]5(C)[C@H]4CC[C@]3(C)[C@H]1[C@@H]2C [Dioscin (Collettiside III)],0.8% and 0.73%,0.55,1.89,0.64,0.47,0.55,0.51,0.51
COc1cc2c(cc1O)CC1NCCc3cc(OC)c(O)c-2c31 (stereo unspecified) [Norisoboldine],108% and 103%,105,93.1,90.2,99.3,103,103,99.1
NCC(CC(=O)O)c1ccccc1 (stereo unspecified) [Phenibut],105% and 102%,102,102,109,108,104,96.7,116
Cc1cccc([C@H](C)c2c[nH]cn2)c1C [Dexmedetomidine HCl (Precedex)],99.1% and 101%,91,102,100,102,104,107,110
c1ccc2c(c1)[I+]c1ccccc1-2 [Diphenyleneiodonium chloride (DPI)],25.4% and 25.3%,25,19.6,25.4,3.2,2.99,11.4,16.4
CC(C)=CCC[C@]1(C)C=Cc2c(O)c3c(c(CC=C(C)C)c2O1)O[C@]12C(=C[C@@H]4C[C@H]1C(C)(C)O[C@@]2(C/C=C(/C)C(=O)O)C4=O)C3=O [Gambogic Acid],1.29% and 0.59%,0.98,0.39,0.5,0.42,0.51,0.38,0.45
Cc1c([C@H](C)[C@@H]2NC[C@@H](C)C[C@H]2O)ccc2c1C[C@H]1[C@H]2CC=C2C[C@@H](O)CC[C@@]21C [Veratramine],73.9% and 73%,75,64.7,64.5,81.1,89.6,47.1,62.9
Cc1ccccc1-n1c(Cn2ncc3c(N)ncnc32)nc2cccc(C)c2c1=O,93.5% and 98.8%,91.3,90.7,93.7,81.9,81.3,81.5,83.9
CC(=O)O[C@H]1C(=O)[C@@]2(C)[C@H]([C@H](OC(=O)c3ccccc3)[C@]3(O)C[C@H](O)C(C)=C1C3(C)C)[C@]1(OC(C)=O)CO[C@@H]1C[C@@H]2O,93.5% and 95%,102,100,96.6,104,102,104,97.3
C[C@]12CC[C@H](O)C[C@@]1(O)CC[C@@H]1[C@@H]2CC[C@]2(C)[C@@H](C3=CC(=O)OC3)CC[C@]12O [Periplogenin],8.32% and 13%,12.9,14.3,11.9,7.26,1.77,4.72,8.91
O=C(O[C@H]1C[C@H]2CC[C@@H](C1)[N+]21CCCC1)C(O)(c1ccccc1)c1ccccc1 [Trospium chloride (Sanctura)],98.8% and 100%,95.7,101,102,99.4,102,102,102
